Measured values published in PubChem BioAssay (Tox21).
Inconclusive results are not listed. Entries that show only a call come without a potency. Values without a mark were called inactive. Calls of active or inactive are those of the source. The call rests on the fitted dose curve.

molecular target: Peroxisome proliferator-activated receptor delta (Homo sapiens) (UniProt Q03181); assay: qHTS assay to identify small molecule agonists of the peroxisome proliferator-activated receptor delta (PPARd) signaling pathway (AID 743212); conditions: HEK293H PPARd-UAS-bla, beta-lactamase FRET ratio, 17 h; series mostly up to 62.6 µM
Text: U.S. Tox21 Program National Center for Advancing Translational Sciences [NCATS] NIH Chemical Genomics Center [NCGC] U.S. Environmental Protection Agency [EPA] National Institutes of Environmental Health Sciences [NIEHS] National Toxicology Program [NTP] U.S. Food and Drug Administration [FDA] Tox21 Assay Overview: The peroxisome proliferator-activated receptors (PPARs) are lipid-activated transcription factors of the nuclear receptor superfamily with three distinct subtypes namely PPAR alpha, PPAR delta (PPARd) and PPAR gamma. All these subtypes heterodimerizes with Retinoid X receptor (RXR) and have different physiological functions. […] To identify the compounds that activate PPAR-delta signaling, GeneBLAzer PPAR delta UAS-bla HEK293H cell line (Invitrogen, Carlsbad, CA, USA) containing a beta-lactamase reporter gene under the control of an Upstream Activator Sequence (UAS) was used to screen the Tox21 compound library.
Tox21 Assay Protocol Summary: PPARd-bla cells were dispensed at 3000 cells/6uL/well in 1536-well black wall/clear bottom plates using a Multidrop Combi (Thermo Fisher Scientific, Waltham, MA) dispenser. After the assay plates were incubated at 37 C and 5% CO2 for 5 h, 23 nL of compounds dissolved in DMSO, positive controls or DMSO only was transferred to the assay plate by a Pintool station (Kalypsys, San Diego, CA). The assay plates were incubated at 37C for 17 h. After 1 uL of LiveBLAzerTM B/G FRET substrate was added using a Bioraptr Flying Reagent Dispenser (FRD) workstation (Beckman Coulter, Indianapolis, IN, USA), the plates were incubated at room temperature for 2 h, and fluorescence intensity was measured by an Envision plate reader (PerkinElmer, Shelton, CT).

Chain of Peroxisome proliferator-activated receptor delta (Homo sapiens) (Q03181 whole entry, looked up): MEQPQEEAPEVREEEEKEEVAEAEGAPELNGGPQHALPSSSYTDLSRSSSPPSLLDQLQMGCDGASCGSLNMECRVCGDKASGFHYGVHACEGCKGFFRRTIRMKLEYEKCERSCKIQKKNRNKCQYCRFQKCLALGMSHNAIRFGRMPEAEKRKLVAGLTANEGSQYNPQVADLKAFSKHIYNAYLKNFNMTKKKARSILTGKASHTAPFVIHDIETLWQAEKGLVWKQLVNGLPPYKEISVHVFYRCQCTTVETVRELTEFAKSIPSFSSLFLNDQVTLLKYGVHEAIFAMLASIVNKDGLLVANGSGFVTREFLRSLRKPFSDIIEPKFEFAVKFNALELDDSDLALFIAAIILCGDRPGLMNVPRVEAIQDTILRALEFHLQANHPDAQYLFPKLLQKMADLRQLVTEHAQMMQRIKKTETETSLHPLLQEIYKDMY

Row | SMILES | Potency | activation
1 | CC(C)C(Br)C(=O)NC(N)=O (stereo not given) | inactive | –
2 | COc1ccc2c3c1O[C@H]1[C@H](O)CC[C@H]4[C@@H](C2)N(C)CC[C@@]341 | inactive | –
3 | NC(=O)C(Cl)Cl | inactive | –
4 | O=c1[nH]c2cc(Cl)ccc2n1C1CCNCC1 | inactive | –
5 | C=CC(=C)C | inactive | –
6 | CC(C)(C)c1ccc(OP(=O)(Oc2ccccc2)Oc2ccccc2)cc1 | inactive | –
7 | CN1CCc2cc(Cl)c(O)cc2[C@H]2c3ccccc3CC[C@@H]21 | inactive | –
8 | OCC(Br)CBr (stereo not given) | inactive | –
9 | CCNS(=O)(=O)C(F)(F)C(F)(F)C(F)(F)C(F)(F)C(F)(F)C(F)(F)C(F)(F)C(F)(F)F | inactive | –
10 | CCOP(=S)(OCC)Oc1cc(C)nc(N(CC)CC)n1 | inactive | –
11 | FC(F)C(F)(F)OCC(Cn1cncn1)c1ccc(Cl)cc1Cl (stereo not given) | inactive | –
12 | COc1c2c(cc3c1OCO3)CCN(C)C2 | inactive | –
13 | CCC(C)c1cccc(C(C)CC)c1O (stereo not given) | inactive | –
14 | CCOP(=O)(Sc1ccccc1)Sc1ccccc1 | inactive | –
15 | N#Cc1ccc(N(CC(N)=O)CC(F)(F)F)cc1C(F)(F)F | inactive | –
16 | BrCCCBr | inactive | –
17 | CCCCON=O | inactive | –
18 | CC(Cc1ccc(O)cc1)NCC(O)c1cc(O)cc(O)c1 (stereo not given) | inactive | –
19 | O=[N+]([O-])c1cccc2cccc([N+](=O)[O-])c12 | inactive | –
20 | Clc1c(Cl)c(Cl)c(Cl)c(Cl)c1Cl | – | -6.6% [at 5.95 µM]

Row | SMILES | Potency | activation
21 | CC(Cc1ccccc1)N(C)Cc1ccco1 (stereo not given) | inactive | –
22 | CCCCC(CC)COC(=O)OOC(C)(C)C (stereo not given) | inactive | –
23 | CCCCCON=O | inactive | –
24 | O=S(=O)(O)F | inactive | –
25 | Nc1cc(Cl)ccc1Cl | inactive | –
26 | Cc1ccccc1OP(=O)(Oc1ccccc1C)Oc1ccccc1C | inactive | –
27 | CCOC(=O)CCN(SN(C)C(=O)Oc1cccc2c1OC(C)(C)C2)C(C)C | inactive | –
28 | ClC1=C(Cl)[C@]2(Cl)[C@H]3[C@H]([C@@H]4C=C[C@H]3C4)[C@@]1(Cl)C2(Cl)Cl | inactive | –
29 | CC1(C)C(C=C(Cl)Cl)C1C(=O)OC(C#N)c1ccc(F)c(Oc2ccccc2)c1 (stereo not given) | inactive | –
30 | ClSC(Cl)(Cl)Cl | inactive | –
31 | CCC1(CC)C(=O)N=C(O)NC1=O | inactive | –
32 | CC(C)NCC(O)c1ccccc1Cl (stereo not given) | inactive | –
33 | Cc1nn(-c2cc(NS(C)(=O)=O)c(Cl)cc2Cl)c(=O)n1C(F)F | inactive | –
34 | CCC(C)Br (stereo not given) | inactive | –
35 | N#CSCc1ccccc1 | inactive | –
36 | CCOC(=O)Cc1ccccc1 | inactive | –
37 | Clc1ccc(C(c2ccc(Cl)cc2)C(Cl)Cl)cc1 | inactive | –
38 | COC(=O)C(C)N(C(=O)c1ccco1)c1c(C)cccc1C (stereo not given) | inactive | –
39 | CNC(=O)CSP(=O)(OC)OC | inactive | –
40 | CCN(CC)Cc1nccn1-c1ccc([N+](=O)[O-])cc1C(=O)c1ccccc1Cl | inactive | –
